In the first assay the target is BRD2. Kind of assay: pooled miR-30 sensor sort-seq; sequence = guide strand. To be noted: shRNA.
The sequence TACATCAGCAGCAAACTCCTGT showed a sensor-assay potency score (higher = more potent) of 0.587.
Sequence TTGGATTATATGCACAACTCGG showed a sensor-assay potency score (higher = more potent) of -1.15.
TTGTTTTCAAGTCTCCTCTTAA registered a sensor-assay potency score (higher = more potent) of -0.54.

For a further assay, the target named is BRMS1L. Described as above. To be noted: shRNA.
Sequence TTGTAGTTTTGCATCCACCTGA came in with a sensor-assay potency score (higher = more potent) of 0.526.
TTCACAGTCTTCATCATCCATT displayed a sensor-assay potency score (higher = more potent) of -0.228.
TTCAAGAATATCAAGATCTTGT had a sensor-assay potency score (higher = more potent) of 0.566.
In the case of TTCTTCTTCTTTCACAGTCTTC, the sensor-assay potency score (higher = more potent) was -0.927.
For TTCTTTATAAAGTTGATCTTTG, the sensor-assay potency score (higher = more potent) is -0.111.
On the same count and under the same terms, then TTCAGATCTAGCACTGTGCAGA, with -0.0416; and TGGACCTGAAACAACAACTGGC, with -0.0627; and TTCTTTACAGATTCTAAGCAGA, with -0.334.
Still for that read-out and setting: then TTCTGAGCTATCTCCATCCTCG, with -0.213; and TAACATATCAATGAGATCTATT, with -0.518.
Still for that read-out and setting: to TTTGGTAACACTAATAAGGTAA belongs -0.0586; to TATAGCAACAGCTTTTCGCTCT, 0.681.

A further assay concerns the target BRP44L. The description is as above. The settings on record: shRNA.
For the sequence TTGCTTCGGACATAGTCCGCCG, the sensor-assay potency score (higher = more potent) was -0.944.
Turning to TCGTGTTTGATAAGCCGCCCTC, the sensor-assay potency score (higher = more potent) is -0.468.
Still for that read-out and setting: to TAACATTTTTAAACAGTGGGGA belongs 0.282.
On to TTTTTCATTAAGTAAATTCTAA, for which the sensor-assay potency score (higher = more potent) is -0.748.
Consider TACCTTGTAGGCAAATCTCATG, for which the sensor-assay potency score (higher = more potent) was -1.15.
The same measure, in the same setting: to TTTGATAAGCCGCCCTCCCTGG belongs -0.467.
Take ATGAATGTCAAAGAATAGCAAC: the sensor-assay potency score (higher = more potent) is -1.23.
Sequence TCAAAGAATAGCAACAGAGGGC returned a sensor-assay potency score (higher = more potent) of -0.477.
Same read-out and setting: to TTCGGACATAGTCCGCCGCTTT belongs -1.36.
TTTTGAGCTACTCTTTATGGAA gave a sensor-assay potency score (higher = more potent) of -0.685.
In turn, TAGTCCCGGAAATCCTTGCTTC yielded a sensor-assay potency score (higher = more potent) of -0.727.
Same read-out and setting: to TTAATTGCATATTTTGAGCTAC belongs -0.357.

In the next assay the target is BST2. The assay is described as above. To be noted: shRNA.
On to TTCTTGTCCGCGATTCTCACGC, for which the sensor-assay potency score (higher = more potent) is -0.275.
On the same count and under the same terms, to TAGTACTTCTTGTCCGCGATTC belongs -1.14; to TCGCTGTTGGCCTTGATGGTGA, -1.17; to TACTTCTTGTCCGCGATTCTCA, -0.543.
Still for that read-out and setting: to ATTCTCACGCTTAAGACCTGGT belongs -0.0201.
For the sequence ATTAGGGCCATCACAGTGTGGT, the sensor-assay potency score (higher = more potent) is -0.491.
Turning to TCAGTCGCTCCACCTCTGCAGA, the sensor-assay potency score (higher = more potent) is -1.23.
As for TTTCTCTTCTCAGTCGCTCCAC, the sensor-assay potency score (higher = more potent) was 0.121.
The same measure, in the same setting: to TAATGTAGTGATCTCTCCCTCA belongs 0.239.
Consider TGGTTTTCTCTTCTCAGTCGCT, for which the sensor-assay potency score (higher = more potent) is -0.752.
Still for that read-out and setting: then TTTAATGTAGTGATCTCTCCCT, with 0.397.
In turn, ATGTAGTGATCTCTCCCTCAAG came in with a sensor-assay potency score (higher = more potent) of -1.69.
TTAATGTAGTGATCTCTCCCTC gave a sensor-assay potency score (higher = more potent) of -0.16.
Also: reference of the scale not given here.
